In all, about 16,000 compounds went through this assay and about 4,000 (25%) were called active. Another 26% or so got no clear call; they are omitted. Calls come from the whole dose curve; as a rule, active = well fitted curve in the direction sought with a large enough effect; inconclusive = small, poorly fitted or top-dose-only effect, or effect the other way; inactive = no such curve, though single readings can be large or run the other way. Not all results are given here.
These molecules were tested against Cytochrome P450 2C9 (Homo sapiens) (UniProt P11712) (assay: Cytochrome panel assay with activity outcomes). Settings: recombinant CYP, pro-luciferin dealkylation, luminescence, p450-cyp2c9; series mostly up to 57.1 µM; activity, negative = inhibition: at the top concentration.
% is set by controls: 0 for no effect and ±100 for the full control effect.

Cytochrome P450 2C9 (Homo sapiens), sequence (P11712 whole entry, looked up): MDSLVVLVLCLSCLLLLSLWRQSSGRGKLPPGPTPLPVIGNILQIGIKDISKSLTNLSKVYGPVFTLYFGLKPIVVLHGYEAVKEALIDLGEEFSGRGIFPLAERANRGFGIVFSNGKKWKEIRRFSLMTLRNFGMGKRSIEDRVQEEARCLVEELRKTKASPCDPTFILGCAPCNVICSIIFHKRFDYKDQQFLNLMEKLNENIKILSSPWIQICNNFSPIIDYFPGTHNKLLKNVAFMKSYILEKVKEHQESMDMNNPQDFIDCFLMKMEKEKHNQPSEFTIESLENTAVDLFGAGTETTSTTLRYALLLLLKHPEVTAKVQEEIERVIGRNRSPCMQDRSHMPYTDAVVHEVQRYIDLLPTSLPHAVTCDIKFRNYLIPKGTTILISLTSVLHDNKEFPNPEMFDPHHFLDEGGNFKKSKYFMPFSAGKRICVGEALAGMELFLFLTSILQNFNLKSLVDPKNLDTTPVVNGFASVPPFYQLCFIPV

Row | SMILES | activity, negative = inhibition | AC50
1 | CC(C)(C)NC[C@H](O)c1ccccc1Cl | 11.1% (inactive) | –
2 | CC(=O)c1ccc2c(c1)N(CCCN(C)C)c1ccccc1S2 | 20.6% [at 25.6 µM] (inactive) | –
3 | CN1CC[C@@]2(CCCN(C(=O)c3ccco3)C2)C1 | 5.65% (inactive) | –
4 | CCCn1c(C)c(C(=O)c2cccc3ccccc23)c2ccccc21 | -12.1% (inactive) | –
5 | Oc1ccc([C@H](O)[C@@H]2CCCCN2)cc1O | -5.3% [at 11.4 µM] (inactive) | –
6 | O=C(Nc1ccccc1)N1CC2(CCN(C(=O)Oc3ccccc3)CC2)C1 | -15.7% (inactive) | –
7 | CCN1CCC2(CC1)NC(CO)(CO)CO2 | 0.863% (inactive) | –
8 | CC(C)n1cnc2c(C(=O)N[C@H]3CN4CCC3CC4)cc(Cl)cc21 | – | 0.398 µM (active)
9 | O=C(O)c1ccccc1-c1c2cc(Br)c(=O)cc-2oc2[c]([Hg])c(O)c(Br)cc12 | – | 0.631 µM (active)
10 | O=C(Nc1ccc(F)cc1F)c1cccnc1Oc1cccc(C(F)(F)F)c1 | 4.09% (inactive) | –
11 | N#C/C(=C\c1ccc(O)c(O)c1)C(N)=S | inactive | –
12 | O=C(Cc1ccc(Cl)c(Cl)c1)N1CCCC[C@H]1CN1CCCC1 | inactive | –
13 | O=c1c2ccccc2nc(N2CCCC2)n1-c1ccc(Cl)cc1 | – | 14.1 µM (active)
14 | O=C(O)C[C@H]1NCc2cc3ccccc3nc21 | -0.422% [at 11.4 µM] (inactive) | –
15 | COc1ccc2c(c1)[C@]13CCCC[C@@H]1[C@H](C2)N(C)CC3 | 18.1% (inactive) | –
16 | O=C(O)c1cc[c]([Hg][S]c2ncnc3nc[nH]c23)cc1 | – | 1.26 µM (active)
17 | COc1cc2c3cc1Oc1cc(ccc1O)C[C@@H]1c4c(cc(OC)c(O)c4Oc4cccc(c4)C[C@H]3N(C)CC2)CC[N+]1(C)C | -0.825% [at 25.6 µM] (inactive) | –
18 | N[C@@H](Cn1ccc(=O)n(Cc2ccc(C(=O)O)cc2)c1=O)C(=O)O | -13.2% (inactive) | –
19 | CN(C)CCCNc1c2c(nc3ccc(Cl)cc13)CCCC2 | 6.4% [at 11.4 µM] (inactive) | –
20 | C[C@]1(O)CC[C@H]2[C@@H]3[C@@H](O)CC4=CC(=O)CC[C@@]4(C)[C@H]3CC[C@]21C | 14% [at 11.4 µM] (inactive) | –
21 | O=C1OC(=O)[C@@H]2[C@@H]1[C@@H]1CC[C@H]2O1 | -6.96% (inactive) | –
22 | N#Cc1ccc(CN2CC[C@@]3(CCCN(C(=O)Oc4ccccc4)C3)C2)cc1 | -28.9% (inactive) | –
23 | O=C(Oc1ccccc1)N1CCC2(CCCN(Cc3nccs3)C2)CC1 | -16.6% (inactive) | –
24 | C[C@@]12CC[C@@H]3[C@H](CCC4=CC(=O)CC[C@]43C)[C@@H]1CC[C@@H]2C(=O)Cn1cnc2c(=S)nc[nH]c21 | -11.6% [at 11.4 µM] (inactive) | –

Row | SMILES | activity, negative = inhibition | AC50
25 | COc1cc2c(cc1OC)[C@@H]1C(=O)c3ccc4c(c3O[C@@H]1CO2)C=CC(C)(C)O4 | -28% (inactive) | –
26 | CCOC(=O)c1c(NC(=O)C(c2ccccc2)c2ccccc2)sc2c1C1CCN2CC1 | – | 1.58 µM (active)
27 | COc1cc2c(cc1O)C[C@H]1c3c(cc(O)c(OC)c3-2)CCN1C | -0.572% [at 25.6 µM] (inactive) | –
28 | CC(C)(C)NC[C@H](O)c1cc(Cl)c(N)c(Cl)c1 | 21% [at 25.6 µM] (inactive) | –
29 | COc1cc(-c2ccc(=O)[nH]n2)ccc1OC(F)F | -1.03% [at 25.6 µM] (inactive) | –
30 | C=C[C@]12CN(C)[C@H]3C1[C@@]1(C(=O)Nc4ccccc41)[C@H]1C[C@H]2[C@H]3CO1 | inactive | –
31 | COC(=O)[C@H]1[C@@H](c2ccccc2)[C@@]2(c3ccccc3)Oc3ccccc3[C@@]1(O)[C@@H]2O | -12.5% [at 11.4 µM] (inactive) | –
32 | O=C(O)CS(=O)(=O)C(c1ccccc1)c1ccccc1 | -12.7% [at 11.4 µM] (inactive) | –
33 | COc1ccc(C(=O)c2c(C)n(CCN3CCOCC3)c3cc(I)ccc23)cc1 | -7.5% (inactive) | –
34 | C[C@]12CCC3c4ccc(OCC(=O)O)cc4CCC3C1CCC2=O (stereo partly specified) | -4.6% [at 11.4 µM] (inactive) | –
35 | O=C(Oc1ccccc1)N1CCC[C@@]2(CCN(C(c3ccccc3)c3ccccc3)C2)C1 | -10.2% (inactive) | –
36 | Cc1ccc(N2C(=O)/C(=C/c3ccc(CN(CCC#N)S(C)(=O)=O)o3)C(=O)NC2=S)cc1C | – | 12.6 µM (active)
37 | CC(C)[C@]1(O)[C@@H](OC(=O)c2ccc[nH]2)[C@]2(O)[C@@]3(C)C[C@@]4(O)O[C@@]5([C@H](O)[C@@H](C)CC[C@]35O)[C@]2(O)[C@]41C | 13.6% [at 11.4 µM] (inactive) | –
38 | Clc1cncc(N2CCNCC2)n1 | – | 2 µM (active)
39 | Cn1c[n+](C)cc1C(O)c1ccccc1 (stereo unspecified) | -14.7% (inactive) | –
40 | COc1ccc(C[C@@H]2NC[C@H](O)[C@@H]2OC(C)=O)cc1 | 2.29% [at 25.6 µM] (inactive) | –
41 | CC(C)C[C@H]1C(=O)N2CCC[C@@H]2[C@@]2(O)O[C@](NC(=O)[C@@H]3C=C4c5cccc6[nH]cc(c56)C[C@@H]4N(C)C3)(C(C)C)C(=O)N12 | inactive | –
42 | C1C[C@@H]2CN(CCCN3CCOCC3)[C@@H](C1)O2 | -4.7% [at 11.4 µM] (inactive) | –
43 | COc1ccc2[nH]c3c(c2c1)CCN=C3C | -24.9% [at 25.6 µM] (inactive) | –
44 | O=C(NCP(=O)(O)O)c1cccnc1 | 1.84% [at 11.4 µM] (inactive) | –
45 | CS(=O)(=O)N1CCC2(CC1)CN(Cc1ccncc1)C2 | – | 39.8 µM (active)
46 | CC(C)COc1ccc(C2(C#N)CC[N+](C)(C)CC2)cc1 | 11.5% (inactive) | –
47 | C[C@@H]1O[C@@H](O[C@H]2C[C@@H](O)[C@]3(CO)[C@@H]4[C@@H](O)C[C@]5(C)[C@H]([C@@H]6COC(=O)C6)CC[C@@]5(O)[C@H]4CC[C@@]3(O)C2)[C@H](O)[C@H](O)[C@@H]1O | 6.73% (inactive) | –
48 | CCN1CCN(S(=O)(=O)c2ccc(Cl)nc2)CC1 | 16% (inactive) | –

Row | SMILES | activity, negative = inhibition | AC50
49 | CP(=O)(O)C1=CCNCC1 | 18.5% (inactive) | –
50 | NNC(N)=O | 21.6% (inactive) | –
51 | CC(C)CC(=O)C[C@H](O)C(Cl)(Cl)Cl | -21.3% [at 11.4 µM] (inactive) | –
52 | NC(=NCc1ccc(Cl)cc1)SCCCc1cnc[nH]1 | – | 12.6 µM (active)
53 | CC1=C(C)[N+](=O)C2(O)CCCCC2(C)N1[O-] (stereo unspecified) | 32.8% (inactive) | –
54 | CO[C@@H]1CC=C2CCN3CCC4=C(CC(=O)OC4)[C@]23C1 | 11.3% (inactive) | –
55 | O=C1c2cc([N+](=O)[O-])ccc2-c2ccc3c4ccc5c6c(ccc(c7ccc1c2c73)c64)C(=O)c1cc([N+](=O)[O-])ccc1-5 | -26.9% [at 11.4 µM] (inactive) | –
56 | OCc1cnc[nH]1 | 18.9% (inactive) | –
57 | CCCN(CCC)C(=O)Cc1c(-c2ccc(Cl)cc2)nc2c(Cl)cc(Cl)cn12 | 8.63% (inactive) | –
58 | COc1cc(OC)c(/C=C2/C(=O)Nc3ccccc32)c(OC)c1 | – | 25.1 µM (active)
59 | S=C(Nc1ccc(Cl)cc1)NC1CC2CCCC(C1)N2C1CCCC1 (stereo unspecified) | -23.7% (inactive) | –
60 | CC(=O)O[C@H]1CC[C@@]2(C)[C@@H](CC[C@H]3[C@H]2CC(=O)[C@@]2(C)[C@@H]3C[C@H]3CC(C)=CC(=O)[C@H]32)C1 | -10.2% [at 11.4 µM] (inactive) | –
61 | O=C1N[C@@]2(CN3CCC2CC3)C(=O)N1CN(Cc1ccccc1)c1ccccc1 | -7.38% [at 11.4 µM] (inactive) | –
62 | COCOc1ccc(Br)cc1C(=O)/C=C\c1ccc2c(c1)OCO2 | – | 2 µM (active)
63 | Ic1cncc(OC[C@@H]2CCN2)c1 | – | 31.6 µM (active)
64 | C=CCN1C(=O)NC(=O)/C(=C/c2cccn2C)C1=O | -22.7% (inactive) | –
65 | C=CCn1c(O)c(C(C)=NCCCN2CCOCC2)c(=O)[nH]c1=O | -27.5% (inactive) | –
66 | C[C@@H]1[C@@H](C)N1C[C@H](O)Cn1ccnc1[N+](=O)[O-] (stereo partly specified) | 21.8% [at 11.4 µM] (inactive) | –
67 | CCn1cnc2c(Nc3cccc(Cl)c3)nc(N[C@@H]3CCCC[C@H]3N)nc21 | inactive | –
68 | CN(C)CCC=C1c2ccccc2CCc2ccccc21 | 5.35% [at 25.6 µM] (inactive) | –
69 | O=[N+]([O-])c1ccc2nc(N3CCNCC3)ccc2c1 | -10.6% (inactive) | –
70 | CC[C@@H](CO)NC(=O)[C@H]1C=C2c3cccc4c3c(cn4C)C[C@H]2N(C)C1 | -29.9% (inactive) | –
71 | O=C1/C(=C\c2ccccc2)C[C@@]2(O)[C@H]3Cc4ccc(O)c5c4[C@@]2(CCN3CC2CC2)[C@@H]1O5 | -16.5% (inactive) | –
72 | O=C(O)[C@H]1[O][Sb][O][C@@H](C(=O)O)C1O (stereo partly specified) | 14.9% [at 11.4 µM] (inactive) | –

Row | SMILES | activity, negative = inhibition | AC50
73 | COc1ccc(C[C@H]2c3cc(OC)c(OC)cc3CCN2C)cc1OC | inactive | –
74 | CN1CCN(c2ncc3ncc(=O)n(C)c3n2)CC1 | -1.78% (inactive) | –
75 | CCCCN1C(=O)/C(=C\c2ccco2)C(=O)N(CCc2ccccc2)C1=O | – | 7.94 µM (active)
76 | C[N+](C)(C)CC#CCN1CCCC1=O | inactive | –
77 | O=C(c1csnn1)N1CCC2(CC1)CN(Cc1ccncc1)C2 | – | 10 µM (active)
78 | CCN=C=NCCCN(C)C | -7.95% [at 11.4 µM] (inactive) | –
79 | NCCP(=O)(O)O | 4.14% [at 11.4 µM] (inactive) | –
80 | CN(CCc1ccc(Cl)c(Cl)c1)[C@H]1CCCC[C@H]1N1CCCC1 | -18.7% (inactive) | –
81 | N[C@@H](Cc1cc(Br)c(O)c(Br)c1)C(=O)O | -7.73% [at 11.4 µM] (inactive) | –
82 | C[C@]12N[C@H](Cc3ccccc31)c1ccccc12 | inactive | –
83 | O=C(O)[C@@H]1C[C@H]1[C@@H](NP(=O)(c1ccccc1)c1ccccc1)c1ccccc1 | 4.05% (inactive) | –
84 | NC[C@@H](Cc1ccccc1)P(=O)(O)O | 22.3% [at 11.4 µM] (inactive) | –
85 | O=C(O)[C@@H](O)[C@@H](O)[C@@H]1[O][Sb][O][C@@H]1CO | 5.16% [at 11.4 µM] (inactive) | –
86 | CCOC(=O)N1CCC(NC(=O)CCc2nc(C3=CCN(C)CC3)no2)CC1 | -27.6% (inactive) | –
87 | CC1=C(CC[C@H](C)CO)O[C@@H]2C[C@@H]3[C@H]4CC[C@H]5C[C@@H](O)CC[C@]5(C)[C@@H]4CC(=O)[C@@]3(C)[C@@H]12 | -6.29% [at 11.4 µM] (inactive) | –
88 | Oc1ccc2c3c1O[C@H]1c4[nH]c5ccccc5c4C[C@]4(O)[C@H](C2)N(CC2CC2)CC[C@@]314 | – | 25.1 µM (active)
89 | CC[C@]1([C@H]2O[C@@H]([C@@H]3O[C@](O)(CO)[C@@H](C)C[C@H]3C)C[C@H]2C)CC[C@@H]([C@]2(C)CC[C@@]3(C[C@@H](O)[C@@H](C)[C@@H]([C@H](C)[C@H](OC)[C@H](C)C(=O)O)O3)O2)O1 | 2.5% [at 25.6 µM] (inactive) | –
90 | CC(C)(C)C(=O)CP(=O)(O)O | 9.42% [at 11.4 µM] (inactive) | –
91 | Cc1ccc(S(=O)(=O)N[C@@H](CCCCN)C(=O)CCl)cc1 | -3.85% (inactive) | –
92 | O=c1[nH]c(=O)n(CCc2ccc(F)cc2)c(O)c1C=NCCCN1CCOCC1 | -43.7% (inactive) | –
93 | CCCCn1c(O)c(C(CC)=Nc2ccc(OC)cc2OC)c(=O)[nH]c1=O | – | 14.1 µM (active)
94 | CCCN[C@@H]1CCc2c(OC)cccc2[C@@H]1C | -3.13% (inactive) | –
95 | N#Cc1ccc(CN2CC[C@@]3(CCCNC3)C2)cc1 | -13.8% (inactive) | –
96 | c1cc(CN2CCC3(CCNCC3)CC2)ccn1 | 4.48% (inactive) | –
